In the library only some 0.9% were active in any assay of this set; here they are far more common.
SRC3 TRFRET art – TR-FRET detection interference compounds, artefact control for PPARgamma SRC-3 recruitment agonists, biochemical, TR-FRET ratio. TR-FRET artefact counter-screen, PPARgamma/SRC-3 format; hits give high values. TR-FRET ratio at 8 µM. 99,000 compounds, 0.39% hits. AID 1048, 2008
PPARg SRC-2 ag – agonists of PPARg-SRC-2 recruitment, primary screen, biochemical, HTS; PPARgamma LBD-SRC-2 recruitment; 200,000 compounds, 0.34% hits; AID 1032, 2008; activation, % at 8 µM; in the data active = activation above about 22%;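 note: 0% = vehicle and 100% = reference agonist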
PPARg SRC-3 ag – PPARgamma agonists recruiting SRC-3 coactivator, primary screen, biochemical | Peroxisome proliferator-activated receptor gamma (Homo sapiens), P37231 | biochemical PPARgamma/SRC-3 coactivator recruitment assay | activation, % at 8 µM | 200,000 compounds, 0.26% hits | AID 731, 2007; in the data active = activation above about 23%;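 note: 0% = DMSO and 100% = reference agonist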
SRC2 TRFRET art – TR-FRET signal artefacts, primary screen, artefact control for PPARgamma SRC-2 agonist project, biochemical. TR-FRET artefact counter-screen; hits give high values. TR-FRET ratio at 8 µM. 200,000 compounds, 0.4% hits
PPARg SRC-1 ag – PPARgamma agonists recruiting SRC-1 coactivator, primary screen, biochemical; PPARgamma-SRC-1 coactivator recruitment biochemical assay; activation, % at 8 µM; 200,000 compounds, 0.41% hits; in the data active = activation above about 19%;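 note: 0% = DMSO and 100% = reference agonist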
SRC1 TRFRET art – TR-FRET detection interference compounds, primary screen, artefact control for PPARgamma SRC-1 recruitment agonists, biochemical, TR-FRET emission ratio | TR-FRET ratio at 8 µM | 99,000 compounds, 0.34% hits | AID 1051, 2008 | TR-FRET detection artefact counter-screen; hits give high values; in the data active = TR-FRET ratio above about 2300
PPARg SRC2 ag – agonists of PPARgamma SRC-2 coactivator recruitment, confirmation, biochemical, HTS; shares compounds with PPARg SRC-3 ag; biochemical SRC-2 recruitment by PPARgamma; activation, % at 8 µM; 790 compounds, 52% hits; AID 1297, 2008; in the data active = activation above about 22%;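 note: 0% = vehicle alone and 100% = reference agonist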
PPARg SRC1 ag – PPARgamma agonists recruiting SRC-1 coactivator, confirmation, biochemical; 790 compounds, 43% hits; activation, % at 8 µM; shares compounds with PPARg SRC-3 ag; PPARgamma–SRC-1 coactivator recruitment biochemical assay; in the data active = activation above about 20%;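 note: 0% = vehicle wells and 100% = reference agonist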
PPARg SRC3 conf – PPARgamma-driven SRC-3 coactivator recruitment agonists, confirmation, biochemical; 790 compounds, 29% hits; shares compounds with PPARg SRC-3 ag; activation, % at 8 µM; biochemical PPARgamma-SRC-3 coactivator recruitment, agonist mode; AID 1301, 2008; in the data active = activation above about 24%;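 note: 0% = vehicle wells and 100% = reference agonist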
Target sequence (P37231 whole entry, looked up): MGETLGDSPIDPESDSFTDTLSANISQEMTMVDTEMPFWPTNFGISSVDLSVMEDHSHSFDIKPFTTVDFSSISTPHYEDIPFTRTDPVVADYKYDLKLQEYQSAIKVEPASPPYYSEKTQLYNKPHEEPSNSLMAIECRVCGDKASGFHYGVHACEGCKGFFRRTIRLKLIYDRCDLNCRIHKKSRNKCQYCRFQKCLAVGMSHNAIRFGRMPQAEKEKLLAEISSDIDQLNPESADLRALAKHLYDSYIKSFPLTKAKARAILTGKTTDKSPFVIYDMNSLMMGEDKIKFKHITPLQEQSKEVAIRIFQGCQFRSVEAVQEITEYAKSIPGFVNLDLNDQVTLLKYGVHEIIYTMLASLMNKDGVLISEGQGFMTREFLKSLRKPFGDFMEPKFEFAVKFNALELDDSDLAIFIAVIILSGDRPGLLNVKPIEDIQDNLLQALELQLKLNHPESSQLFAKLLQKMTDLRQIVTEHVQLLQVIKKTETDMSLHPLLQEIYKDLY
Target sequence (Q9Y6Q9 whole entry, looked up): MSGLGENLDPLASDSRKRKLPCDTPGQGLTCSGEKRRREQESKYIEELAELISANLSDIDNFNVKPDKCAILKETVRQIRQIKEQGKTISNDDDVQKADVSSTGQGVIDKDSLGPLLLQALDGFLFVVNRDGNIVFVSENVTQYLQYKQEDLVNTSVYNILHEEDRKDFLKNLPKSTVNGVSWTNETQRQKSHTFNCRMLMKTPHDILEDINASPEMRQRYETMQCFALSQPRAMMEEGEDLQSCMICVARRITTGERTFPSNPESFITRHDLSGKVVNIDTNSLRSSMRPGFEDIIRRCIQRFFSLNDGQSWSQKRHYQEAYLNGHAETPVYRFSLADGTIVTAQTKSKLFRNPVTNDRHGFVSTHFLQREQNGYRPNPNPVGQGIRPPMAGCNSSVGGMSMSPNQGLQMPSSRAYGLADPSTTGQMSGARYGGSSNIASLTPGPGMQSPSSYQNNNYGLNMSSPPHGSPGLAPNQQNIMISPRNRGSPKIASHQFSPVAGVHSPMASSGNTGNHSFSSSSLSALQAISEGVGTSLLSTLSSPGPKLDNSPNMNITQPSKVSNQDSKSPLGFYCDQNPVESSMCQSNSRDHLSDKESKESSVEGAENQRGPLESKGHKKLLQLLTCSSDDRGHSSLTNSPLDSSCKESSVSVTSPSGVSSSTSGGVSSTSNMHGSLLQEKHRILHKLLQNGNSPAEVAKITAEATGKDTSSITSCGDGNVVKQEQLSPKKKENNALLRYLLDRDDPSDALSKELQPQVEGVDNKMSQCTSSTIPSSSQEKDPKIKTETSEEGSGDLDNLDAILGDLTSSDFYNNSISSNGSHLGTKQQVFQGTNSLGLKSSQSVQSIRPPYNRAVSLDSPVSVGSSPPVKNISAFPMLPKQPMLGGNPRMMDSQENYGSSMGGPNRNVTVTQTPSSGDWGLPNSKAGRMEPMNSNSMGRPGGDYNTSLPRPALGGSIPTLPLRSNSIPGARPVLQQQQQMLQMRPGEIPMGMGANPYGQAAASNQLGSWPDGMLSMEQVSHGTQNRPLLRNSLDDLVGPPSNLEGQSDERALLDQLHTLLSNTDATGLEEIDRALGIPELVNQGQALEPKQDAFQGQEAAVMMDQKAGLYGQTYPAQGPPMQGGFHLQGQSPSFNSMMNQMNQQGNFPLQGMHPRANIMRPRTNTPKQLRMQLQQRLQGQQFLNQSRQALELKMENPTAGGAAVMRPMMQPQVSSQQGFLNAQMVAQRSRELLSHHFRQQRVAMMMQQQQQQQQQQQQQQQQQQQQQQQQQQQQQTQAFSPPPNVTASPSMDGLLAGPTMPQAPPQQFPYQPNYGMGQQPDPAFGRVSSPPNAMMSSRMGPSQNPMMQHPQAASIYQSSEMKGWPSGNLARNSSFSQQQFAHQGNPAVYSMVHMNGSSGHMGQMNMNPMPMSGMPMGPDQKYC
* = called active by the depositor; x = no result shown. Cut-off read from the data, not from the text of the source, unless noted: active = TR-FRET ratio above about 2000; inactive = the rest.

SMILES	SRC3 TRFRET art	PPARg SRC-2 ag	PPARg SRC-3 ag	SRC2 TRFRET art	PPARg SRC-1 ag	SRC1 TRFRET art	PPARg SRC2 ag	PPARg SRC1 ag	PPARg SRC3 conf
CCOc1ccccc1N1C(=O)CC(Sc2n[nH]c(-c3ccccc3)n2)C1=O (stereo not given)	1621	3	3	1690	-2	1649	x	x	x
O=C(Nc1cccc(NC(=O)c2ccc(Br)o2)n1)c1ccc(Br)o1	x	14	12	1847	19*	x	6	3	2
NC(=O)c1sc2nc(-c3ccco3)ccc2c1N	x	18	30*	1756	18	x	14	16	10
Cc1ccc(-n2c(-c3ccccc3)n[nH]c2=S)cc1	x	35*	27*	2299*	20*	x	35*	28*	26*
CCNc1ccc2noc3c2c1C(=O)c1ccccc1-3	x	1	11	1616	5	x	x	x	x
Cc1cc(C)c2cc(C#N)c(N3CCCN(S(=O)(=O)c4ccccc4)CC3)nc2c1	x	2	4	1481	-1	x	x	x	x
c1ccc(Cc2nnc(Sc3ccccc3)c3ccccc23)cc1	x	117*	113*	4254*	65*	x	77*	52*	53*
Cc1cccc(NC(=O)CNC(=O)COc2ccc(-c3ccc(C#N)cc3)cc2)c1C	1717	12	8	1521	27*	2605*	8	8	5
C#CCSc1ncc(-c2ccccc2)cn1	1553	10	6	1733	21*	2074	5	4	5
O=C(Nc1ccccc1F)c1ccc(-n2cncn2)nc1	x	23*	10	1617	1	x	6	5	3
COc1ccc(N2C(=O)CC(Nc3ccc(C(=O)O)cc3)C2=O)cc1OC (stereo not given)	1527	9	5	1699	5	2011	x	x	x
O=c1c2c(-c3cccs3)csc2ncn1-c1ccc(Br)cc1	x	17	4	1896	4	x	x	x	x
O=C(CSc1nnc(-c2ccc(S(=O)(=O)N3CCOCC3)cc2)o1)c1ccccc1F	x	1	-2	1586	3	x	x	x	x
COC(=O)c1ccc2c(c1)NC(=O)C(N1CCCC1)S2 (stereo not given)	x	4	1	1526	0	x	x	x	x
CN(C)CCCNC(=O)c1cc(C(=O)c2ccc(F)cc2)c[nH]1	1627	-5	-6	1499	2	1808	x	x	x
COC(=O)c1cc2c(-c3ccccc3)c(C)c3ccccn3c-2c1C(=O)OC	x	16	29*	1968	17	x	8	14	4
O=C(N/N=C/c1ccc(N2CCOCC2)cc1)C1CC1	1554	5	0	1553	9	1925	x	x	x
COCCNc1nc2ccccc2nc1NS(=O)(=O)c1ccc(C)cc1C	x	23*	23	2002*	18	x	24*	17	14
Cc1cccc(N/C(N)=N/c2nc(C)cc(=O)[nH]2)c1	1736	8	2	1805	0	1803	x	x	x
Cc1nnc(N2C(=O)C(O)=C(C(=O)c3ccco3)C2c2ccc(C(C)C)cc2)s1 (stereo not given)	2243*	33*	10	2173*	27*	2626*	19	12	11
Cc1ccccc1-n1ncc(C(C)NC(=O)c2ccco2)c1C (stereo not given)	1682	-5	4	1349	1	1843	x	x	x
Cc1cccc(-c2ncc(CN3CCN(CCC(C)C)C(CCO)C3)cn2)c1 (stereo not given)	1546	-4	0	1637	-2	1806	x	x	x
COc1ccc(-c2cc(-c3ccccc3)nc3ncnn23)cc1	1563	-4	-1	1582	-3	1632	x	x	x
COc1cc(/C=C(\C#N)C(=O)Nc2ccccc2C(=O)O)cc(Cl)c1OC	1321	11	49*	1524	31*	1551	33*	51*	46*
CC(C)OC(=O)CCCN1C(=O)c2ccc(N)cc2C1=O	x	23*	13	1654	9	x	1	3	-1
SMILES	SRC3 TRFRET art	PPARg SRC-2 ag	PPARg SRC-3 ag	SRC2 TRFRET art	PPARg SRC-1 ag	SRC1 TRFRET art	PPARg SRC2 ag	PPARg SRC1 ag	PPARg SRC3 conf
COC(=O)c1ccc(OS(=O)(=O)N(C)C)cc1	1679	7	-1	1538	-4	1766	x	x	x
O=C(CSc1ncnc2c1oc1ccccc12)NCc1ccc(F)cc1	x	71*	63*	3344*	58*	x	48*	34*	29*
Cn1c(-c2cccc([N+](=O)[O-])c2)cnc1NCc1ccc(C#N)cc1	1663	1	6	1290	-2	1541	x	x	x
CC(Sc1nc(N2CCCCC2)c2c(c1C#N)CCCC2)C(=O)O (stereo not given)	x	30*	18	1908	19*	x	25*	16	16
CCn1c(=O)cc(SCC(=O)Nc2cccc(C)n2)c2ccccc21	3307*	37*	38*	3523*	58*	3815*	48*	32*	34*
Cn1c(=O)cc(SCC(=O)NCC2COc3ccccc3O2)c2ccccc21 (stereo not given)	x	15	12	1878	4	x	x	x	x
CCN1CCN(C(=O)CSc2cc(=O)n(C)c3ccccc23)CC1	2490*	9	21	2412*	33*	2968*	29*	19	20
CC(=O)c1cccc(S(=O)(=O)N2CCN(c3nc4cc(C)cc(C)c4cc3C#N)CC2)c1	x	-6	39*	1642	26*	x	-1	-2	-4
COc1ccc2[nH]c3ccccc3c2c1	x	8	-5	1426	-3	x	x	x	x
CN(CCCNC(=O)CSc1cc(=O)n(C)c2cc(Cl)ccc12)Cc1ccccc1	2993*	20	33*	2902*	64*	3308*	39*	27*	27*
CN(C)c1ccc(/C=C/c2ccc3c4ccccc4ccc3[n+]2-c2ccccc2)cc1	2137*	49*	28*	2446*	47*	2287	30*	20*	23
Cn1c(-c2sc3cc(C(F)(F)F)cnc3c2-c2cccnc2)n[nH]c1=S	x	19	30*	1633	19*	x	72*	57*	44*
Cn1c(=O)cc(SCC(=O)NCCC2=CCCCC2)c2ccccc21	1753	12	8	1894	5	1986	x	x	x
